# In PMC4336329 (PLoS ONE, 2015):
# The whole screen tested about 310,000 compounds, of which about 14,000 (4.5%) showed an effect of 50% or more. The effect is printed as a negative number. This is one part of a sample in which strong results are shown more often than they occur.
# Target: human ether-à-go-go-related gene (hERG) potassium channel (human, UniProt Q12809)
# Assay: primary screen, population patch clamp on CHO cells stably expressing hERG; higher = less effect of the substance
# 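Further: peak tail current of the secondary pulse compared with the same well before compound.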
# human ether-à-go-go-related gene (hERG) potassium channel, sequence (Q12809 whole entry, looked up): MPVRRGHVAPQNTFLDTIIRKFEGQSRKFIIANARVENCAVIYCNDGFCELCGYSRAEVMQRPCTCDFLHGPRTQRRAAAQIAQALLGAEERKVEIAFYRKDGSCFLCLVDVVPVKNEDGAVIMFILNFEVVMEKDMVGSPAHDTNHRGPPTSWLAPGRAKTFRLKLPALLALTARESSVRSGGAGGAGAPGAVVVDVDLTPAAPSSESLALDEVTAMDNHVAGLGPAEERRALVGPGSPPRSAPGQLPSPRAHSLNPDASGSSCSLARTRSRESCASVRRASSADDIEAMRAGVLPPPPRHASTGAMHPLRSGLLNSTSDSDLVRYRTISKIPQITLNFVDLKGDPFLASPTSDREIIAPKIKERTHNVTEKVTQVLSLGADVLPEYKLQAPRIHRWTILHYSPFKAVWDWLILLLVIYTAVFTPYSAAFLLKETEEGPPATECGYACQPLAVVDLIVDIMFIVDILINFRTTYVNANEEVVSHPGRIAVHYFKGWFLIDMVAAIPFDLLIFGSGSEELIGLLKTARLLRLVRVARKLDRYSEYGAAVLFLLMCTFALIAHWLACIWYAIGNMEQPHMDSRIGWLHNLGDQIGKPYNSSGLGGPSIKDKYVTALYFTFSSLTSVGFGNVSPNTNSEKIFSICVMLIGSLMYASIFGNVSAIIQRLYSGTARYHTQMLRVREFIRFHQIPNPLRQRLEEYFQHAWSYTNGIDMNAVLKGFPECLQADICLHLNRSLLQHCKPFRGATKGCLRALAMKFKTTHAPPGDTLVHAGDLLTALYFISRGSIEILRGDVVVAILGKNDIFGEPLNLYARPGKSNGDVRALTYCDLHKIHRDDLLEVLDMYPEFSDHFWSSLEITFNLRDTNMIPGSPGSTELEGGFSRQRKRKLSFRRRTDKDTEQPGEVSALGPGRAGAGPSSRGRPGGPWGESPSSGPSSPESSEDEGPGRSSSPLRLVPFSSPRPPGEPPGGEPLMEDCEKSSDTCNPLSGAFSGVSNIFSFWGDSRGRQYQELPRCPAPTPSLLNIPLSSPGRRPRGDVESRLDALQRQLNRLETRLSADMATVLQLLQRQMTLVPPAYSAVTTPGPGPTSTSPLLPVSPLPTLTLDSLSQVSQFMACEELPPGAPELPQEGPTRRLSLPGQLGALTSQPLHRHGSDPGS
row,Compound,"hERG current change (%, negative = inhibition) at 10uM [%]"
1,Cc1cccn2c(=O)c3cc(C(=O)NCCCOC(C)C)sc3nc12,-6.24
2,COc1ccc(C(=O)CNc2ccccc2Br)cc1,18.8
3,COc1ccc(NC(=O)CSc2nnc3n2CCCCC3)cc1,8.17
4,CC(C)c1ccc(NC(=O)CN2C(=O)NC3(CCCC3)C2=O)cc1,5.63
5,Cc1cccn2c(=O)c3cc(C(=O)O)n(C)c3nc12,6.65
6,Cc1ccc(OCCC(=O)Nc2ccc(C)c(F)c2)cc1,-50.6
7,O=C(O)CCS(=O)(=O)c1ccc(-c2ccccc2)cc1,19.3
8,O=C(N/N=C/c1cc([N+](=O)[O-])ccc1Cl)c1cc(-c2ccccc2)nc2ccccc12,7.64
9,CC(NC(=O)c1ccc2ccccc2n1)c1ccccc1 (stereo not shown),-6.17
10,O=C(O)COc1ccccc1Cc1ccccc1,5.22
11,COC(=O)C[C@H]1c2cc(F)ccc2S(=O)(=O)N1c1ccccc1,8.82
12,O=C(Nc1cccc(S(=O)(=O)N2CCCC2)c1)c1ccc2c(=O)n3c(nc2c1)CCCCC3,-57.1
13,O=C(NCc1csc(-c2ccccc2)n1)c1ccco1,-40
14,COc1ccc(/C=C/CN2CCN(Cc3ccc(F)cc3)C(CCO)C2)cc1 (stereo not shown),-58.5
15,Cc1ccc(C)c(NC(=O)CN(C)C(=O)c2ccc(Cl)nc2)c1,-7.48
16,O=C(NCC1CCN(Cc2ccc(Cl)cc2)CC1)C1CCCN(c2ncnc3c2nc2n3CCCCC2)C1 (stereo not shown),-65.7
17,CCCC(C)NC(=O)C1CCN(S(=O)(=O)c2ccccc2)CC1 (stereo not shown),-12
18,C#CCOCCOCCOCCNc1nc(N2CCN(C(=O)[C@H]([C@@H](C)CC)n3cc([C@@H](N)CO)nn3)CC2)nc(N2CCN(C(=O)[C@H](Cc3ccc(O)cc3)n3cc([C@@H](N)C(C)CC)nn3)CC2)n1.Cl (stereo partly shown),0.411
19,O=C(COC(=O)C1CSC2(c3ccc(F)cc3)CCC(=O)N12)NC(=O)NC1CCCC1 (stereo not shown),-4.24
20,Cc1csc(NC(=O)c2ccc(C)c([N+](=O)[O-])c2)n1,-41.6
21,COc1ccc(C(=O)n2nc(-c3ccco3)nc2N)cc1,-2.65
22,Clc1ccc(N2CCCCCC2)nn1,4.93
23,O=C(C1CC1)N1N=C(c2ccc(Cl)cc2)CC1(O)C(F)(F)F (stereo not shown),-0.113
24,COc1ccc(C)cc1NC(=O)CCN1CCN(c2ccccc2)CC1,-10.3
25,CCC1=Nc2cc(C(=O)O)ccc2Sc2ccccc21,21.2
26,COc1cc(/C=C2\C(=O)NN(c3ccccc3)C2=O)cc([N+](=O)[O-])c1O,22
27,O=C(CNC(=O)c1ccccc1Br)N/N=C/c1cccs1,4.8
28,O=C(NC1CCCC1)C(c1cccs1)N(Cc1ccco1)C(=O)Cn1nnc(-c2cccs2)n1 (stereo not shown),2.45

row,Compound,"hERG current change (%, negative = inhibition) at 10uM [%]"
1,Cc1cc(C)c(OCC(O)CN2CCN(c3ccccn3)CC2)c(C)c1.Cl (stereo not shown),-58.3
2,COC(=O)c1c(NC(=O)CSc2nnc(Cn3nnc4ccccc43)n2C)sc(C)c1C,-62.7
3,COc1cc(CCCN[C@H](CN)Cc2ccccc2)cc(OC)c1OC,-4.22
4,CCOC(=O)Cn1cnc2c(C#N)c3n(c2c1=O)CCCCC3,-9.52
5,C/C(=N/NC(=O)CNC(=O)c1ccco1)c1ccc(Cl)cc1,-1.47
6,O=C(c1cnccn1)N1CCN(C/C=C/c2ccccc2)CC1,-16.6
7,Cc1sc2nc(C3CC3)nc(N3CCN(C(=O)c4ccc(F)cc4)CC3)c2c1C.Cl,-69.8
8,COc1ccc(C(C)=O)cc1COC(=O)c1ccc(S(=O)(=O)N(C)C)cc1,-2.42
9,CSc1ncc(CN2CCN(C3CCCC3)C(CCO)C2)cn1 (stereo not shown),-0.478
10,CCNC(=O)CCn1nc(-c2ccc(Cl)cc2)c2ccccc2c1=O,-29
11,COc1ccc(COC(=O)C2=C(C)NC(=O)NC2c2ccc(O)c(OC)c2)cc1 (stereo not shown),-3.97
12,N#CCn1nnc(-c2ccc3c(c2)OCO3)n1,-4.09
13,COc1ccc(-c2nnc(C3CCN(S(=O)(=O)c4ccccc4)CC3)o2)cc1,-47.4
14,O=C(CN1CCN(C(=O)c2ccco2)CC1)Nc1cc(C(F)(F)F)ccc1Cl,-63.6
15,CCCc1nn(C(=O)c2ccccc2)c2c1C(=O)CC(C)(C)C2,11.5
16,COc1ccc(-n2c(C)cc(C(=O)CSc3nnc(-c4ccoc4C)n3C)c2C)cc1,-31.1
17,O=C(NCc1ccco1)/C(=C\C=C\c1ccccc1)NC(=O)c1ccco1,-38.3
18,COc1cc(CN2CCN(Cc3ccc([N+](=O)[O-])cc3)CC2)c([N+](=O)[O-])cc1OC.O=C(O)C(=O)O,-68.2
19,CCOc1ccc(OCC(O)CN2CCN(S(=O)(=O)c3cccc(C(F)(F)F)c3)CC2)cc1.O=C(O)C(=O)O (stereo not shown),13.7
20,Cn1cnnc1SCc1ccccc1[N+](=O)[O-],13.7
21,O=C(NNC1=Nc2cccc3cccc1c23)c1ccc(Br)cc1,4.78
22,CSc1cccc(CN2CCN(CCC(C)C)C(CCO)C2)c1 (stereo not shown),-33.2
23,C=CCOc1ccccc1CN1CCC(C(=O)Nc2cccc(-c3ccn[nH]3)c2)CC1,-33.9
24,CC(C)CCn1c(=O)c2ccccc2n2c(CCl)nnc12,-32.8
25,Cc1ccc(S(=O)(=O)N2CCCC(CCC(=O)NCc3ccccc3F)C2)s1 (stereo not shown),-50.7
26,CCCNC(=O)c1nn2cc(Br)cnc2c1Cl,-73.2
27,Cc1ccccc1OCC(=O)NCC(C)(C)N1CCOCC1,7.19
